# Test results taken from the supplement of paper PMC4466140.
# B1: unnamed (peptide)
# chain: APKREAPKPPANTSP
# B2: unnamed (peptide)
# chain: LLLLFVPDSPYDPAI
# Assays:
# Assay in all cases: SPOT peptide array binding signal intensity (averaged, normalized) (arbitrary units (background-subtracted, floor 0; scale differs between SH3 domains)); higher = stronger binding of the SH3 domain to the peptide
# SpBzz1-D2 = molecular target: SpBzz1-D2
# Procedure, shortened: (§1)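 Binding signal is given in arbitrary units that differ between domains and is the normalized, background-subtracted spot intensity averaged across replicates. Each GST-SH3 fusion from one of four yeast species was made in E. coli BL21(DE3), purified on glutathione Sepharose and incubated at 10 μg/ml overnight at 4°C on cellulose-bound synthetic 15-mer peptides in which cysteines were replaced by serines. Detection used anti-GST antibody, an HRP anti-mouse secondary and luminol, followed by imaging and Genespotter quantification.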
# SpCyk3 = molecular target: SpCyk3
# Procedure, shortened: as §1
# SpHof1 = molecular target: SpHof1
# Procedure, shortened: as §1
# SpHof1-2 = molecular target: SpHof1-2
# Procedure, shortened: as §1
# SpHof1-3 = molecular target: SpHof1-3
# Procedure, shortened: as §1
# SpHse1 = molecular target: SpHse1
# Procedure, shortened: as §1
# SpLsb1 = molecular target: SpLsb1
# Procedure, shortened: as §1
# SpLsb4 = molecular target: SpLsb4
# Procedure, shortened: as §1
# SpMyo1 = molecular target: SpMyo1
# Procedure, shortened: as §1
# SpNbp2 = molecular target: SpNbp2
# Procedure, shortened: as §1
# SpPex13 = molecular target: SpPex13
# Procedure, shortened: as §1
# SpRvs167 = molecular target: SpRvs167
# Procedure, shortened: as §1
# SpSla1-D1-D2 = molecular target: SpSla1-D1-D2
# Procedure, shortened: as §1
# SpSla1-D3 = molecular target: SpSla1-D3
# Procedure, shortened: as §1
# AgAbp1 = molecular target: AgAbp1
# Procedure, shortened: as §1
# AgBbc1 = molecular target: AgBbc1
# Procedure, shortened: as §1
# AgBem1-D1 = molecular target: AgBem1-D1
# Procedure, shortened: as §1
# AgBzz1-D1 = molecular target: AgBzz1-D1
# Procedure, shortened: as §1
# AgBzz1-D2 = molecular target: AgBzz1-D2
# Procedure, shortened: as §1
# AgCyk3 = molecular target: AgCyk3
# Procedure, shortened: as §1
# AgFus1 = molecular target: AgFus1
# Procedure, shortened: as §1
# AgHof1 = molecular target: AgHof1
# Procedure, shortened: as §1
# AgHse1 = molecular target: AgHse1
# Procedure, shortened: as §1
# AgLsb1 = molecular target: AgLsb1
# Procedure, shortened: as §1
# AgLsb4 = molecular target: AgLsb4
# Procedure, shortened: as §1
# AgMyo5 = molecular target: AgMyo5
# Procedure, shortened: as §1
# AgNbp2 = molecular target: AgNbp2
# Procedure, shortened: as §1
# AgRvs167 = molecular target: AgRvs167
# Procedure, shortened: as §1
# AgSho1 = molecular target: AgSho1
# Procedure, shortened: as §1
# AgSla1-D1-D2 = molecular target: AgSla1-D1-D2
# Procedure, shortened: as §1
# AgSla1-D3 = molecular target: AgSla1-D3
# Procedure, shortened: as §1
# CaAbp1-D1 = molecular target: CaAbp1-D1
# Procedure, shortened: as §1
# CaAbp1-D2 = molecular target: CaAbp1-D2
# Procedure, shortened: as §1
# CaBbc1 = molecular target: CaBbc1
# Procedure, shortened: as §1
# CaBem1-D1 = molecular target: CaBem1-D1
# Procedure, shortened: as §1
# CaBzz1-D1 = molecular target: CaBzz1-D1
# Procedure, shortened: as §1
# CaBzz1-D2 = molecular target: CaBzz1-D2
# Procedure, shortened: as §1
# CaCyk3 = molecular target: CaCyk3
# Procedure, shortened: as §1
# CaFus1 = molecular target: CaFus1
# Procedure, shortened: as §1
# CaHof1 = molecular target: CaHof1
# Procedure, shortened: as §1
# CaHse1 = molecular target: CaHse1
# Procedure, shortened: as §1
# CaLsb1 = molecular target: CaLsb1
# Procedure, shortened: as §1
# CaLsb4 = molecular target: CaLsb4
# Procedure, shortened: as §1
# CaMyo5 = molecular target: CaMyo5
# Procedure, shortened: as §1
# CaNbp2 = molecular target: CaNbp2
# Procedure, shortened: as §1
# CaRvs167 = molecular target: CaRvs167
# Procedure, shortened: as §1
# CaRvs167-3 = molecular target: CaRvs167-3
# Procedure, shortened: as §1
# CaSho1 = molecular target: CaSho1
# Procedure, shortened: as §1
# CaSla1-D1-D2 = molecular target: CaSla1-D1-D2
# Procedure, shortened: as §1
# CaSla1-D3 = molecular target: CaSla1-D3
# Procedure, shortened: as §1
# ScAbp1 = molecular target: ScAbp1
# Procedure, shortened: as §1
# ScBbc1 = molecular target: ScBbc1
# Procedure, shortened: as §1
# ScBem1-D1 = molecular target: ScBem1-D1
# Procedure, shortened: as §1
# ScBzz1-D1 = molecular target: ScBzz1-D1
# Procedure, shortened: as §1
# ScBzz1-D2 = molecular target: ScBzz1-D2
# Procedure, shortened: as §1
# ScCyk3 = molecular target: ScCyk3
# Procedure, shortened: as §1
# ScFus1 = molecular target: ScFus1
# Procedure, shortened: as §1
# ScHof1 = molecular target: ScHof1
# Procedure, shortened: as §1
# ScHse1 = molecular target: ScHse1
# Procedure, shortened: as §1
# ScLsb1 = molecular target: ScLsb1
# Procedure, shortened: as §1
# ScLsb2 = molecular target: ScLsb2
# Procedure, shortened: as §1
# ScLsb3 = molecular target: ScLsb3
# Procedure, shortened: as §1
# ScLsb4 = molecular target: ScLsb4
# Procedure, shortened: as §1
# ScMyo3 = molecular target: ScMyo3
# Procedure, shortened: as §1
# ScMyo5 = molecular target: ScMyo5
# Procedure, shortened: as §1
# ScNbp2 = molecular target: ScNbp2
# Procedure, shortened: as §1
# ScPex13 = molecular target: ScPex13
# Procedure, shortened: as §1
# ScRvs167 = molecular target: ScRvs167
# Procedure, shortened: as §1
# ScSho1 = molecular target: ScSho1
# Procedure, shortened: as §1
# ScSla1-D1-D2 = molecular target: ScSla1-D1-D2
# Procedure, shortened: as §1
# ScSla1-D3 = molecular target: ScSla1-D3
# Procedure, shortened: as §1
# SpAbp1-D1 = molecular target: SpAbp1-D1
# Procedure, shortened: as §1
# SpBbc1 = molecular target: SpBbc1
# Procedure, shortened: as §1
# SpBzz1-D1 = molecular target: SpBzz1-D1
# Procedure, shortened: as §1
binder,measurement,setting,value
B1,SPOT peptide array binding signal intensity,SpBzz1-D2,0.25
same,SPOT peptide array binding signal intensity,SpCyk3,≤ 0
same,SPOT peptide array binding signal intensity,SpHof1,≤ 0
same,SPOT peptide array binding signal intensity,SpHof1-2,≤ 0
same,SPOT peptide array binding signal intensity,SpHof1-3,6.25
same,SPOT peptide array binding signal intensity,SpHse1,3.5
same,SPOT peptide array binding signal intensity,SpLsb1,≤ 0
same,SPOT peptide array binding signal intensity,SpLsb4,≤ 0
same,SPOT peptide array binding signal intensity,SpMyo1,1270
same,SPOT peptide array binding signal intensity,SpNbp2,1
same,SPOT peptide array binding signal intensity,SpPex13,≤ 0
same,SPOT peptide array binding signal intensity,SpRvs167,2.67
same,SPOT peptide array binding signal intensity,SpSla1-D1-D2,≤ 0
same,SPOT peptide array binding signal intensity,SpSla1-D3,0.5
B2,SPOT peptide array binding signal intensity,AgAbp1,1
same,SPOT peptide array binding signal intensity,AgBbc1,0.75
same,SPOT peptide array binding signal intensity,AgBem1-D1,27
same,SPOT peptide array binding signal intensity,AgBzz1-D1,17.5
same,SPOT peptide array binding signal intensity,AgBzz1-D2,20.5
same,SPOT peptide array binding signal intensity,AgCyk3,3
same,SPOT peptide array binding signal intensity,AgFus1,2370
same,SPOT peptide array binding signal intensity,AgHof1,2.25
same,SPOT peptide array binding signal intensity,AgHse1,277
same,SPOT peptide array binding signal intensity,AgLsb1,≤ 0
same,SPOT peptide array binding signal intensity,AgLsb4,636
same,SPOT peptide array binding signal intensity,AgMyo5,1
same,SPOT peptide array binding signal intensity,AgNbp2,63
same,SPOT peptide array binding signal intensity,AgRvs167,1.67
same,SPOT peptide array binding signal intensity,AgSho1,212
same,SPOT peptide array binding signal intensity,AgSla1-D1-D2,≤ 0
same,SPOT peptide array binding signal intensity,AgSla1-D3,0.5
same,SPOT peptide array binding signal intensity,CaAbp1-D1,11
same,SPOT peptide array binding signal intensity,CaAbp1-D2,1
same,SPOT peptide array binding signal intensity,CaBbc1,≤ 0
same,SPOT peptide array binding signal intensity,CaBem1-D1,≤ 0
same,SPOT peptide array binding signal intensity,CaBzz1-D1,43.5
same,SPOT peptide array binding signal intensity,CaBzz1-D2,19.5
same,SPOT peptide array binding signal intensity,CaCyk3,1
same,SPOT peptide array binding signal intensity,CaFus1,5080
same,SPOT peptide array binding signal intensity,CaHof1,66.8
same,SPOT peptide array binding signal intensity,CaHse1,92
same,SPOT peptide array binding signal intensity,CaLsb1,1.5
same,SPOT peptide array binding signal intensity,CaLsb4,≤ 0
same,SPOT peptide array binding signal intensity,CaMyo5,6.25
same,SPOT peptide array binding signal intensity,CaNbp2,264
same,SPOT peptide array binding signal intensity,CaRvs167,15.8
same,SPOT peptide array binding signal intensity,CaRvs167-3,3.5
same,SPOT peptide array binding signal intensity,CaSho1,611
same,SPOT peptide array binding signal intensity,CaSla1-D1-D2,6.5
same,SPOT peptide array binding signal intensity,CaSla1-D3,11.5
same,SPOT peptide array binding signal intensity,ScAbp1,≤ 0
same,SPOT peptide array binding signal intensity,ScBbc1,0.25
same,SPOT peptide array binding signal intensity,ScBem1-D1,7
same,SPOT peptide array binding signal intensity,ScBzz1-D1,31
same,SPOT peptide array binding signal intensity,ScBzz1-D2,7
same,SPOT peptide array binding signal intensity,ScCyk3,37
same,SPOT peptide array binding signal intensity,ScFus1,1060
same,SPOT peptide array binding signal intensity,ScHof1,2.25
same,SPOT peptide array binding signal intensity,ScHse1,662
same,SPOT peptide array binding signal intensity,ScLsb1,≤ 0
same,SPOT peptide array binding signal intensity,ScLsb2,≤ 0
same,SPOT peptide array binding signal intensity,ScLsb3,≤ 0
same,SPOT peptide array binding signal intensity,ScLsb4,1
same,SPOT peptide array binding signal intensity,ScMyo3,≤ 0
same,SPOT peptide array binding signal intensity,ScMyo5,≤ 0
same,SPOT peptide array binding signal intensity,ScNbp2,74
same,SPOT peptide array binding signal intensity,ScPex13,0.25
same,SPOT peptide array binding signal intensity,ScRvs167,0.333
same,SPOT peptide array binding signal intensity,ScSho1,1530
same,SPOT peptide array binding signal intensity,ScSla1-D1-D2,≤ 0
same,SPOT peptide array binding signal intensity,ScSla1-D3,27.5
same,SPOT peptide array binding signal intensity,SpAbp1-D1,1
same,SPOT peptide array binding signal intensity,SpBbc1,≤ 0
same,SPOT peptide array binding signal intensity,SpBzz1-D1,26
same,SPOT peptide array binding signal intensity,SpBzz1-D2,1.5
same,SPOT peptide array binding signal intensity,SpCyk3,25
same,SPOT peptide array binding signal intensity,SpHof1,6.25
same,SPOT peptide array binding signal intensity,SpHof1-2,5.5
same,SPOT peptide array binding signal intensity,SpHof1-3,85.5
same,SPOT peptide array binding signal intensity,SpHse1,1440
same,SPOT peptide array binding signal intensity,SpLsb1,≤ 0
same,SPOT peptide array binding signal intensity,SpLsb4,2
same,SPOT peptide array binding signal intensity,SpMyo1,3
same,SPOT peptide array binding signal intensity,SpNbp2,195
same,SPOT peptide array binding signal intensity,SpPex13,20
same,SPOT peptide array binding signal intensity,SpRvs167,≤ 0
same,SPOT peptide array binding signal intensity,SpSla1-D1-D2,3
same,SPOT peptide array binding signal intensity,SpSla1-D3,1
